# Luciferase inh – Firefly luciferase inhibition profiling of diverse chemical library using quantitative high-throughput screening; Potency, µM (series often up to 115 µM), usual class: inhibitors; actives 2.5% (n = 76,000); Luciferin 4-monooxygenase (Photinus pyralis), P08659; purified P. pyralis luciferase, luminescence, biochemical; AID 1347043, 2019; note: % is set by controls: 0 for no effect and ±100 for the full control effect; nearly all actives have a fitted effect of over 65% in size
# Target sequence (P08659 whole entry, looked up): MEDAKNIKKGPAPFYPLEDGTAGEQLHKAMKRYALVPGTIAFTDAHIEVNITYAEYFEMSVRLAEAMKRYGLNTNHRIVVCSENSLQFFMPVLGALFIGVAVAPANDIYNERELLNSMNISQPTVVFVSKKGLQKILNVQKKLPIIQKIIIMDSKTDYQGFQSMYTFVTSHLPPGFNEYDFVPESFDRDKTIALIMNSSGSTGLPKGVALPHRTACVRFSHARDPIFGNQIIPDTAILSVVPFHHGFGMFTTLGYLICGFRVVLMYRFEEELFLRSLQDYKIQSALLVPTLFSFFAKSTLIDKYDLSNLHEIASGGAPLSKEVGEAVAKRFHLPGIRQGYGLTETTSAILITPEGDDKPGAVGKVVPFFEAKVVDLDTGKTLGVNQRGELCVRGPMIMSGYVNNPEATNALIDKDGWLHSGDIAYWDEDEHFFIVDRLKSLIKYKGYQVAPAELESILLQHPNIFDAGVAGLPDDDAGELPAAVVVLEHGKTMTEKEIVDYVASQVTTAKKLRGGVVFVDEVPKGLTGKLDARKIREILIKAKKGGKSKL
#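 Purified P. pyralis luciferase (10nM final) in 50mM Tris acetate pH 7.5, 10mM Mg acetate, 0.01% Tween-20, 0.05% BSA with 10uM D-luciferin and 10uM ATP. Compounds titrated qHTS. Luminescence imaged on CCD.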
# GPT2 inhibitor – Primary qHTS assay for inhibitors of Glutamate pyruvate transaminase 2 (GPT2). Recombinant GPT2, coupled pyruvate oxidase/HRP Amplex Red fluorescence. Potency, µM (titrated, usually from 57.7 µM), inactives show at the top dose activity change, negative = inhibition, actives largely listed as inhibitors. actives 0.25% (n = 100,000); note: % is set by controls: 0 for no effect and ±100 for the full control effect; nearly all actives have a fitted effect of over 60% in size
#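 Fluorescence read-out: pyruvate from GPT2 turnover coupled to pyruvate oxidase, HRP and Amplex Red (0.2mM ThPP, 0.2U/mL PO and HRP, 50uM Amplex final). Substrates 250uM a-KG, 2mM L-alanine; enzyme 10ng/uL; 30 min RT.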
# HEK cytotox – Cytotoxic Profiling in HEK 293 Cell Line of Diverse Libraries Using Quantitative High-Throughput Screening. actives 6.6% (n = 94,000). HEK 293 viability, ATP luminescence (CellTiter-Glo), 48-72 h. Potency, µM (doses to about 115 µM), without a hit: at the top dose activity change, negative = cytotoxicity, most hits filed as inhibitors; note: % is set by controls: 0 for no effect and ±100 for the full control effect; nearly all actives have a fitted effect of over 60% in size
#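 HEK 293 cells seeded at 250 cells/well were exposed to compound for 48 or 72 hr at 37 degree Celsius. Viability taken as ATP content by CellTiter-Glo luminescence.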
# NPR1 antag – Natriuretic polypeptide receptor (hNpr1) antagonism - Primary qHTS; AID 1347048, 2019; HEK293 hNpr1 GloSensor cGMP, ANP-stimulated luminescence; Potency, µM (top dose mostly 46.3 µM), for inactives: at the highest dose activity change, negative = inhibition, usual class: inhibitors; actives 1.6% (n = 76,000); calls by dose curve; note: % is set by controls: 0 for no effect and ±100 for the full control effect; nearly all actives have a fitted effect of over 60% in size
#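 HEK293 cells stably expressing human Npr1 and cGMP GloSensor pGS-40F, loaded 2 h with 2% GloSensor reagent, given compound 30 min at room temperature. Luminescence read before and 20 min after 0.1 nM hNppA.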
# NIH3T3 tox – Cytotoxic Profiling in NIH 3T3 Cell Line of Diverse Libraries Using Quantitative High-Throughput Screening. actives 4.3% (n = 94,000). Potency, µM (highest dose often 96.7 µM), for the others: at the highest dose activity change, negative = cytotoxicity, actives largely listed as inhibitors. NIH 3T3 viability, CellTiter-Glo ATP luminescence, 48-72 h. AID 1345082, 2018; note: % is set by controls: 0 for no effect and ±100 for the full control effect; nearly all actives have a fitted effect of over 55% in size
#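 First NIH 3T3 cells are plated at 400 cells/well; next compound is pinned in; then plates incubate 48 or 72 hr at 37 °C; finally CellTiter-Glo is added and luminescence read after 10 min.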
# Npr1 antag conf – Natriuretic polypeptide receptor (hNpr1) antagonism - Confirmation; shares compounds with NPR1 antag; HEK293 hNpr1 cGMP GloSensor luminescence, ANP-stimulated; Potency, µM (doses to about 57.6 µM), for the others: at the top dose activity change, negative = inhibition, usual class: inhibitors; actives 76% (n = 1,400); calls by dose curve; note: nearly all actives have a fitted effect of over 70% in size
# NPR2 antag – Natriuretic polypeptide receptor (hNpr2) antagonism - Subtype selectivity assay. shares compounds with NPR1 antag. Potency, µM (doses to about 57.6 µM), for the others: at the highest dose activity change, negative = inhibition, actives largely listed as inhibitors. HEK293 hNpr2 GloSensor cGMP luminescence, CNP-stimulated. actives 67% (n = 1,400); calls by dose curve; note: nearly all actives have a fitted effect of over 70% in size
# FLuc inh counter – Natriuretic polypeptide receptor (hNpr1) antagonism - Confirmation firefly luciferase (FLuc) inhibition counterscreen; AID 1347047, 2019; purified FLuc enzyme, luminescence, Km substrate; shares compounds with NPR1 antag; actives 0.7% (n = 1,400); Potency, µM (highest dose often 57.6 µM), for inactives: at the highest dose activity change, negative = inhibition, most hits filed as inhibitors; note: 0% is about no effect
# GloSensor cGMP – Natriuretic polypeptide receptor (hNpr1) antagonism - Counterscreen GloSensor control cell line. shares compounds with NPR1 antag. HEK293 GloSensor cGMP, SNP-stimulated, luminescence. Potency, µM (doses to about 57.6 µM), inactives show at the top dose activity change, negative = inhibition, usual class: inhibitors. actives 69% (n = 1,400). AID 1347051, 2019; calls by dose curve; note: % is set by controls: 0 for no effect and ±100 for the full control effect; nearly all actives have a fitted effect of over 70% in size
# The depositor's hits bear a star; i = inactive; ? = inconclusive; . = no result shown; [ ] = another dose, or the depositor's remark. An excerpt weighted towards active compounds, which were near 10% of everything screened. Unless noted, calls come from the whole dose curve; as a rule, active = well fitted curve in the direction sought with a large enough effect; inconclusive = small, poorly fitted or top-dose-only effect, or another doubt; inactive = no such curve, though single readings can be large; an effect the other way counts as inactive or inconclusive. Potency is the fitted concentration of half-maximal effect.
SMILES,Luciferase inh,GPT2 inhibitor,HEK cytotox,NPR1 antag,NIH3T3 tox,Npr1 antag conf,NPR2 antag,FLuc inh counter,GloSensor cGMP
O=C(CCC[C@H]1NC[C@@H]2CC1CN(Cc1ccccc1)C2)NCCCc1ccccc1,i,-5%,?,3%,?,.,.,.,.
COc1cccc([S+](=O)([O-])N2CCCC3(C2)C(=NC2CCCCC2)NC(=O)N3c2cc(F)cc(F)c2)c1 (stereo not drawn),.,i,-18%,.,-10%,.,.,.,.
Cc1nc(C2CC23CCN(S(=O)(=O)c2c(C)noc2C)CC3)no1 (stereo not drawn),.,-1%,-25%,.,?,.,.,.,.
Cc1ccc(CN2CCc3oc(C)c(C(=O)NCCCN4CCN(C)CC4)c3C2)cc1,i,-5%,?,-12%,?,.,.,.,.
COc1ccc(OC)c(CN2CCCn3nc(C)c(-c4ccccc4C(C)C)c32)c1,i,i,63µM*,-27%[70.6 µM],35µM*,40µM*,40µM*,2%[86.2 µM],?
CNC(=O)CCn1ncc2cc(OCc3ccccc3-c3ccc(OC)cc3Cl)ccc21,i,-52%,?,-12%,?,.,.,.,.
O=C(O)COc1ccc(-c2nccc3c2C(=O)N(Cc2cccc(C(F)(F)F)c2)CC(CNC(=O)C2CCOCC2)O3)cc1 (stereo not drawn),i,-9%,?,?,?,8.6µM*,?,5%,5.4µM*
O=C(NC1CCCN(c2cc(-c3ccccc3)[nH]n2)C1)c1cccc(Br)c1 (stereo not drawn),i,-1%,?,-21%,?,.,.,.,.
Cc1nn(-c2ccccc2)c2c1C(C1CC1)N(C1CCN(C(=O)c3cccc(C(F)(F)F)c3)C1)C2=O (stereo not drawn),.,.,-31%,.,-27%,.,.,.,.
O=C1N[C@H](CC(=O)N2CCN(c3ccc(C(F)(F)F)cn3)CC2)C(=O)Nc2ccccc21,i,-21%,?,?,-15%,?,?,-1%,?
Clc1ccccc1-c1cc(C2CCN(Cc3cc4n(n3)CCNC4)CC2)[nH]n1,i,-30%,?,0%,?,.,.,.,.
O=C(c1ccc(Cl)cc1)N1CCOCC12CCN(CCc1ccccc1)CC2,i,-11%[88.5 µM],?,-19%[70.6 µM],?,.,.,.,.
Cn1cc(-c2cccc(O)c2)c2nc(COc3ccc(Cl)cc3)cn2c1=O,i,-1%[88.5 µM],32µM*,35µM*,?,40µM*,?,-27%[86.2 µM],35µM*
Cc1noc2c(-c3cn[nH]c3)cc(-c3cccc(C(F)(F)F)c3)nc12,i,2%[88.5 µM],35µM*,?,25µM*,?,-29%[86.2 µM],-8%[86.2 µM],-16%[86.2 µM]
O=C(N1CCN(C/C=C/c2ccccc2)CC1)C12CNCC1CNC2 (stereo not drawn),i,2%,?,-6%,?,.,.,.,.
O=C1CC(c2ccccc2)N(C(=O)CNC(=O)NCc2ccc(F)cc2)CCCCCCN1 (stereo not drawn),i,-2%,i,-1%,2%,.,.,.,.
Cc1noc(C)c1CN1CCc2nc(C(=O)Nc3cccc(C(F)(F)F)c3)oc2CC1,i,2%[88.5 µM],?,32µM*,?,28µM*,31µM*,-11%[86.2 µM],20µM*
O=C(c1ccc2nc[nH]c2c1)N1CCC(CO)(CCCc2ccccc2)CC1,i,1%,25µM*,11µM*,-23%,24µM*,24µM*,6%,22µM*
COc1ccc(-c2cc(N3CCCN(C(=O)C4CCCC4)CC3)n[nH]2)cc1,?,?,?,0%,-18%,.,.,.,.
COc1ccc(C(=O)Nc2ccc(-c3noc([C@@H]4CCCN4CC4CCCCC4)n3)cn2)cc1,i,i,45µM*,10µM*,?,6.9µM*,12µM*,-25%,12µM*
COCCN1C(=O)c2ccccc2C(C(=O)Nc2cc(C)ccc2OC)C12CCCCC2 (stereo not drawn),i,i,?,?,-16%,22µM*,12µM*,-3%,8%
O=C(c1ccc(Cl)cc1)N1CCN(c2cc(-c3ccc(Cl)cc3)[nH]n2)CC1,i,i,40µM*,11µM*,32µM*,22µM*,22µM*,4%,22µM*
CC(C)c1ccc(-c2nc(C3CC(=O)N(c4ccc(F)c(Cl)c4)C3)no2)cc1 (stereo not drawn),i,i,?,?,?,.,.,.,.
O=C1NCCCCCCN(C(=O)c2cc(CN3CCOCC3)on2)[C@H]2CCCC[C@@H]12,i,i,-16%,2%,-11%,.,.,.,.
Cc1nn(-c2ccc(C(F)(F)F)cc2)c(C)c1[C@@H]1C=C[C@@H](NC(=O)CC2(CC(=O)O)CCCC2)C1,i,0%,-22%,5%,?,.,.,.,.
CC(=O)Oc1ccccc1C(=O)Nc1ccc2c(c1)CN(CCc1ccc(F)cc1)C(=O)C(C)O2 (stereo not drawn),i,i,?,16µM*,25µM*,24µM*,24µM*,-7%,24µM*
CC(=O)NCC1CCCN(Cc2ccc(-c3ccccc3C#N)o2)C1 (stereo not drawn),i,i,-21%,-22%,-26%,?,?,-1%,8%
